# High-throughput results: PubChem BioAssay, several laboratories
# m-calpain inh – blocks pig calpain II enzyme activity | purified calpain II, fluorogenic peptide substrate, 30 min | inhibition, % at 16 µM | 220,000 compounds, 0.37% hits | AID 1236;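 active means inhibition above about 50%, limit read from the data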
# WT yeast gro inh – growth inhibition of WT yeast, mitochondrial fusion screen; mitochondrial fusion phenotypic screen, WT strain; inhibition, % at 10 µM; 190,000 compounds, 2.1% hits; AID 1362; in the data active means inhibition above about 58%; tested in S. cerevisiae
# Lmaj promast – reduces viability of Leishmania major promastigotes; resazurin fluorescence viability; inhibition, % at 10 µM; 200,000 compounds, 9% hits; AID 1063; in the data active means inhibition above about 50%;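 further: promastigotes grown with compound for 44 hours at 28 °C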
# ROMK primary – modulators of human ROMK potassium channel; P48048; Tet-inducible ROMK, thallium flux fluorescence; actives lie on both sides; B-score at 10 µM; 130,000 compounds, 2% hits; AID 1918;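 active means signal ratio slope over the read window, or its plate-corrected B-score, at least 3 SD from the plate mean, either direction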;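 further: B-score of the F/F0 ratio slope over 7 to 12 s after thallium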
# KCC2 mod – modulates chloride dependent transport by human KCC2; Q9H2X9; KCC2 cells, thallium flux FluoZin-2 fluorescence; B-score of Tl+ flux slope (higher = more flux/activation; lower = inhibition) at 10 µM; 190,000 compounds, 2.2% hits; AID 1456;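 active means thallium flux slope and its plate-corrected score both differing from the plate sample mean at a set confidence after two filtering rounds, in either direction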;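 further: slope of fluorescence scaled to starting intensity during 10 to 20 s after thallium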
# KCC2 secondary – confirmation of human KCC2 transport modulators. shares compounds with KCC2 mod. HEK293-KCC2, thallium flux, FluoZin2 fluorescence; hits give high values. normalised thallium flux (F/F0 slope) at 10 µM. 3,700 compounds, 15% hits;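 active means thallium flux slope above the same plate's solvent-only control mean plus 3 SD; inconclusive means the two replicate wells disagree; inactive means no significant difference from solvent-only control wells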
# KCC2 bumet counter – thallium flux persisting under bumetanide in KCC2 cells, counter-screen secondary assay. shares compounds with KCC2 mod. HEK293-KCC2 + bumetanide/ouabain, thallium flux FluoZin2; hits give high values. normalized thallium flux at 10 µM. 3,700 compounds, 49% hits. AID 1714;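 active means thallium entry rate above the same plate's blocked-transporter control wells by more than 3 SD; inconclusive means the two repeat wells disagree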;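 further: raw slope of fluorescence over initial fluorescence between 10 and 20 s after thallium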
# KCC2 secondary2 – KCC2 (human) modulation, second secondary assay; 3,700 compounds, 23% hits; shares compounds with KCC2 mod; AID 1715; normalized thallium flux at 10 µM; HEK293-KCC2, thallium flux FluoZin2 fluorescence; actives lie on both sides; F/F0 rise rate, 10–20 s post-thallium;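 active means thallium flux slope more than 3 SD above or below the plate's solvent-only control mean, mostly below; inconclusive means the two repeat wells disagreed; inactive means no significant shift from solvent-only controls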;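 further: raw slope with 0.1% DMSO as baseline and bumetanide as block control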
# HEK counter1 – acts in parental HEK cells, KCC2 counter-screen. shares compounds with KCC2 mod. HEK293 parental cells, thallium flux FluoZin2, ouabain; baseline-ratio fluorescence slope, 10–20 s after thallium. thallium flux rate (normalised fluorescence) at 10 µM. 3,700 compounds, 46% hits. AID 1716;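 active means thallium flux rate significantly above the same plate's solvent-only control wells, beyond their mean plus 3 SD; inconclusive means the two replicate wells gave conflicting results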
# KCC2 retest ouab – KCC2 (human) modulation, ouabain retest; raw Tl+ flux slope (below DMSO = inhibition, above = activation) at 10 µM; shares compounds with KCC2 mod; 3,700 compounds, 48% hits; HEK293-KCC2, thallium flux FluoZin2 fluorescence; bidirectional: low = inhibitor, high = activator;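 active means thallium flux slope beyond 3 SD from same-plate DMSO control mean in most replicates, usually higher, sometimes lower; inconclusive means repeat tests gave conflicting results; inactive means no significant difference from controls in most replicates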;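 further: slope of initial-normalized fluorescence between seconds 10 and 20 after thallium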
# HEK293 Tl flux2 – parental HEK flux effect, counter-screen 2 | shares compounds with KCC2 mod | HEK293 parental, thallium flux FluoZin-2 fluorescence slope | 3,700 compounds, 33% hits | thallium flux slope at 10 µM | AID 1718;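 active means thallium flux slope above the same plate's solvent-control mean plus 3 SD in both duplicate wells; inconclusive means duplicate wells that disagreed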;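 further: run without ouabain in cells lacking the KCC2 cotransporter; slope of fluorescence scaled to its starting value between 10 and 20 s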
# An asterisk follows results filed as active; ? = inconclusive; / = no result given. Sampled rows, rich in hits. Any-hit rate of the full collection: about 12%.
SMILES,m-calpain inh,WT yeast gro inh,Lmaj promast,ROMK primary,KCC2 mod,KCC2 secondary,KCC2 bumet counter,KCC2 secondary2,HEK counter1,KCC2 retest ouab,HEK293 Tl flux2
COc1ccc(NC(=O)CSc2nnc(CNc3ccc(F)cc3)o2)c(OC)c1,9,-2,-3,/,-4.1*,0.0073,0.0056,0.033,0.0071,?,0.011
O=C(C1CCCCC1)N1CCCC(c2nc3c(nnn3Cc3ccccc3)c(=O)[nH]2)C1 (configuration not stated),-1,-5,-1,-0.39,/,0.0058,?,0.026*,0.0061*,0.016*,?
O=C(NCc1ccco1)c1nc2c(nnn2Cc2ccccc2Cl)c(=O)[nH]1,-8,-2,-3,1.1,-3.3*,0.0082,0.0067,0.028,?,0.014*,0.0089
CN1C(=O)/C(=C/c2cc3c(cc2Br)OCO3)NC1=S,-1,5,1,1.4,7.1*,?,0.023*,0.033,0.013*,0.031*,0.011
Cc1ccc2oc(-c3ccc(C)c(NC(=S)NC(=O)c4cccs4)c3)nc2c1,27,-19,-4,/,4.6*,0.011,0.012*,0.034,?,?,0.011
Cc1cc(NCc2ccccn2)n2ncc(-c3ccccc3)c2n1,6,/,/,/,-0.58,/,/,/,/,/,/
Cc1cc(C)n(-c2nc(SCC(=O)Nc3nccs3)c3c4c(sc3n2)COC(C)(C)C4)n1,1,0,37,/,4.4*,0.0096,0.022*,0.032,0.019*,0.026*,0.013*
Cc1cccc(N2CCN(C(=O)Cn3ccc4ccccc4c3=O)CC2)c1C,-7,-12,91*,/,-4.5*,0.007,0.0041,0.023*,0.0069,0.016*,0.0097
Cc1ccc(-c2nn(Cc3ccccc3)cc2/C=C/C(=O)O)cc1,-30,-6,-4,/,-4.5*,0.0095,0.0063,0.025*,0.0082,0.013*,0.012
CCCCCCCn1c(NC(=O)CC)nc2ccccc21,15,/,/,/,6.5*,?,0.027*,0.031,0.011*,0.025,0.011*
Cc1cc(/C=C2\SC(=S)NC2=O)cc(C)c1O,6,/,/,/,7.6*,0.006,0.036*,0.027,0.02*,0.027*,0.02*
CCOC(=O)N1CCN(C(=O)C(=O)NN)CC1,7,0,-3,1.3,0.19,/,/,/,/,/,/
CCN(CC)c1ccc(CNc2nc3ccccc3n2CC)cc1,5,/,/,0.29,-0.91,/,/,/,/,/,/
COc1ccc(-c2nnn(CC(=O)NCc3cccs3)n2)cc1OC,-7,10,0,/,0.13,/,/,/,/,/,/
CN1/C(=C\C(=O)COC(=O)CN2C(=O)C3CC=CCC3C2=O)C(C)(C)c2ccccc21 (configuration not stated),-108,16,3,/,-2.4,/,/,/,/,/,/
Fc1ccccc1-n1c(-c2ccc3ccccc3n2)n[nH]c1=S,-27,10,14,-0.033,4.5*,0.011,0.022*,?,?,?,0.012
Cc1c(-c2ccc(/C=N/NC(=O)C(=O)Nc3ccccc3F)o2)cccc1[N+](=O)[O-],-5,/,/,-0.91,0.37,/,/,/,/,/,/
N#C/C(=C\c1c(Cl)cccc1Cl)c1nc2ccccc2[nH]1,-4,/,/,/,-0.84,/,/,/,/,/,/
c1ccc(CNc2nc(N3CCN(Cc4ccccc4)CC3)nc3ccccc23)cc1,15,/,/,/,-0.68,/,/,/,/,/,/
Cc1ccc(S(=O)(=O)NCC(=O)N(c2ccccc2)C(C(=O)NCc2ccccc2)c2ccco2)cc1 (configuration not stated),-17,6,2,-1.9,-1.8,/,/,/,/,/,/
Cc1ccc(S(=O)(=O)N(Cc2ccc(F)cc2)Cc2ccco2)cc1,9,-8,28,/,-2.8,/,/,/,/,/,/
